CYP2C9 activ: CYP2C9 (human) activation | AID 1024 | 96,000 tested, 1.4% active | activation factor at 5 µM | recombinant CYP2C9, luciferin-H conversion, luminescence; hits give high values; factor 1 = untreated enzyme, 0 = blocked | P11712;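 active means activation factor of 2 or more for CYP2C9 at a 5 µM dose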
Target sequence (P11712 whole entry, looked up): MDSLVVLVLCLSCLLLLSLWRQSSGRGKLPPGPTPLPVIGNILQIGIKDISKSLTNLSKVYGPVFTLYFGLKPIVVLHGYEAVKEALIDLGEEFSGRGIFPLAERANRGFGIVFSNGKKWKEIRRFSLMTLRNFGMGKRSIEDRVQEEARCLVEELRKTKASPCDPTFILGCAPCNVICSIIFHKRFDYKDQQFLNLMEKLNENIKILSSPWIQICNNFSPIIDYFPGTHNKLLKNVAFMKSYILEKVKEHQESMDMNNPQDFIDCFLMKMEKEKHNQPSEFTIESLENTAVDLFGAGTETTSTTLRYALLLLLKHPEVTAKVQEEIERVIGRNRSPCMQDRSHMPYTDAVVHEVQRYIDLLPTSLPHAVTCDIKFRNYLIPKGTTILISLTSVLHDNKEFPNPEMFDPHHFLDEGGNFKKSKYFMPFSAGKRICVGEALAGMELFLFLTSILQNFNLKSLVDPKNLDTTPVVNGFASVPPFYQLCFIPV
CD11b adhes enh: CD11b/CD18-fibrinogen binding enhancement. 93,000 tested, 0.07% active. AID 1499. P05107+P11215. K562 CD11b/CD18 adhesion to fibrinogen, ATPlite luminescence. activation, % at 10 µM;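 active means 10 µM primary screen giving 50% or more activity, confirmed by 40% or more on retest at that dose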
CYP2C9 inh: inhibitors of human CYP2C9; inhibition, % at 5 µM; CYP2C9 Supersomes, luciferin-H conversion, luminescence; P11712; 96,000 tested, 20% active;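 active means blocking of liver enzyme CYP2C9 beyond about 50% at 5 µM, limit read from the data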
CYP2C19 inh: inhibitors of human CYP2C19; P33261; CYP2C19 Supersomes, luciferin-H EGE luminescence, 30 min; inhibition, % at 5 µM; 96,000 tested, 21% active; AID 778;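 active means CYP2C19 inhibition above a set limit at 5 µM in the primary screen, cut at about 50% in these data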
CYP2C19 act: activators of human cytochrome P450 2C19; P33261; activation factor at 5 µM; 96,000 tested, under 10 active; recombinant CYP2C19, luciferin-H EGE luminescence; hits give high values; 0 = fully inhibited enzyme, 1 = untreated enzyme;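 active means activation factor of at least 2 at 5 µM in the primary screen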
Mac1 fbg inh: CD11b/CD18-fibrinogen binding inhibition | P05107+P11215 | K562 CD11b/CD18 adhesion to fibrinogen, ATPlite luminescence; Mn2+ added to activate the integrin | inhibition, % at 10 µM | 93,000 tested, 0.54% active | AID 1497;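 active means primary inhibition of 50% or more at 10 µM, then 40% or more on retest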
Numbers stand for hits; – = inactive; · = no result shown. Most compounds without a hit are left out; they make up all but 28% or so of the library.

SMILES	CYP2C9 activ	CD11b adhes enh	CYP2C9 inh	CYP2C19 inh	CYP2C19 act	Mac1 fbg inh
COc1ccc(NC(=O)c2oc3ccccc3c2NC(=O)c2ccc3c(c2)OCO3)cc1	–	–	54.6	–	–	–
COc1ccc(NC(=O)/C(C#N)=C\C=C\c2ccco2)cc1	·	–	·	·	·	–
Cc1onc(-c2c(F)cccc2Cl)c1C(=O)N1CCc2ccccc21	–	–	–	63	–	–
Cc1cc(NC(=O)CSc2nc(C(C)C)nc3sc(C)c(C)c23)no1	–	–	54	–	–	–
COc1ccc(NC(=O)CN2CCOCC2)cc1	–	–	–	–	–	–
CC(C)N(CCc1ccncc1)C(=O)Nc1ccc(F)cc1	–	–	86.9	97.0	–	–
Cc1cccc(C)c1NS(=O)(=O)c1ccc(F)cc1	–	–	75	99	–	–
O=C(CN1C(=O)c2ccccc2S1(=O)=O)N1CCOCC1	–	–	–	–	–	–
CCOC(=O)c1ccc(NC(=O)CN(Cc2ccc(Cl)cc2)S(C)(=O)=O)cc1	–	–	83	94	–	–
CCOC(=O)/C=C1\SCC(=O)N1CCOc1cccc(Br)c1	–	–	80	82	–	–
COc1ccc(N/C(N)=N/c2nc(CSc3ccc(Cl)cc3)cc(=O)[nH]2)cc1	–	–	–	66	–	–
Cc1cccc(CN2C(=O)N/C(=C/c3ccc(C)s3)C2=O)c1	–	–	–	–	–	–
Cn1c(=O)c2c(nc(SCC(=O)N3CCc4ccccc43)n2Cc2ccccc2)n(C)c1=O	–	–	–	–	–	–
COc1ccc(C(=O)/C=C/c2cn(CN3CCN(C)CC3)c3ccccc23)cc1	–	–	68	67	–	–
CC(=O)NCCOC(=O)Nc1cccnc1	–	–	–	–	–	–
C=C(C)CSc1nc2c(c(=O)[nH]c(=O)n2C)n1CCC(C)C	–	–	70.5	–	–	–
O=C(CSc1ncn[nH]1)Nc1ccccc1Sc1ccccc1	–	–	–	87	–	–
Cc1ccc(OCc2nc(C#N)c(NCc3ccc4c(c3)OCO4)o2)cc1	–	–	99	98	–	–
Cc1ccc(S(=O)(=O)NCCC(=O)N2CCN(Cc3ccccc3)CC2)cc1	–	·	–	52	–	·
COC(=O)C1=C(C)Nc2ccc(C)cc2S1	–	–	–	62	–	–
CCn1c(SCc2nc(-c3ccc(OC)c(OC)c3)no2)nnc1-c1cccs1	–	–	–	–	–	–
CSc1ccc(/C=N/NC(=O)c2cccc(O)c2)cc1	–	·	–	–	–	·
O=C(CSc1ncn[nH]1)Nc1c(Br)cc([N+](=O)[O-])cc1Br	·	–	·	·	·	–
CC(=O)Nc1ccc(S(=O)(=O)NCC(C)NS(=O)(=O)c2ccc(NC(C)=O)cc2)cc1 (stereo unspecified)	–	–	–	–	–	–
CCOC(=O)c1cccc(NC(=O)CSc2nnc(C)n2Cc2ccccc2)c1	–	–	91.3	86.6	–	–
SMILES	CYP2C9 activ	CD11b adhes enh	CYP2C9 inh	CYP2C19 inh	CYP2C19 act	Mac1 fbg inh
Cc1ccc(NC(=O)NC2=N/C(=C(/C#N)C(=O)N3CCCC3)c3ccccc32)cc1	–	–	98.2	89.0	–	–
COc1ccc(NC(=O)Cn2c(=O)n(CC(=O)NCc3ccco3)c(=O)c3ccccc32)cc1	–	·	–	–	–	·
N#CCSc1nc2ccccc2c(=O)n1CCC(=O)NCCc1ccccc1	–	–	–	–	–	–
CCn1c(SCC(=O)NCCOC)nc2sc(C)c(C)c2c1=O	–	–	–	–	–	–
CCOc1ccc(-c2nnc(SCc3nnc(-c4ccccc4)o3)n2-c2ccccc2F)cc1	–	–	–	–	–	–
O=C(N/C(=C/c1cccnc1)C(=O)N1CCOCC1)c1ccccc1Br	·	–	·	·	·	–
O=C(Nc1nc(-c2ccccc2)cs1)C1CCCN(S(=O)(=O)c2cccc([N+](=O)[O-])c2)C1 (stereo unspecified)	–	–	62	–	–	–
CCOC(=O)COc1ccc(S(=O)(=O)N2CCN(c3ccccc3F)CC2)cc1	–	–	81	68	–	–
O=C(CC1CCCC1)Nc1nnc(C2CC2)s1	–	–	–	52	–	–
CCOC(=O)CN1C(=O)NC(C)(c2ccc(OC(F)F)cc2)C1=O (stereo unspecified)	–	–	–	64.0	–	–
Cc1ccc(SC(c2ccccc2)C(Cn2cncn2)C(=O)c2ccccc2)cc1 (stereo unspecified)	–	–	100	99	–	–
O=C(Nc1ccccc1N1CCOCC1)c1ccccc1[N+](=O)[O-]	–	·	–	–	–	·
NC(=O)c1ccsc1NC(=O)CSc1nnc(C2CC2)n1Cc1ccccc1	–	–	–	–	–	–
O=C(c1ccc2snnc2c1)N1CCOCC1	–	–	–	–	–	–
CCOC(=O)C(C(=O)OCC)C(CC(=O)C1CC1)c1ccccc1 (stereo unspecified)	–	–	–	–	–	–
Cc1cccc(-c2noc(CSc3ccccc3)n2)c1	–	·	–	–	–	·
O=S(=O)(NCCCc1ccccc1)c1ccccc1	–	–	70	98	–	–
COc1ccccc1N1CCN(C(=O)CN(c2cc(C)cc(C)c2)S(C)(=O)=O)CC1	–	–	–	–	–	–
CN(CCC(=O)Nc1ccc(Br)cc1)Cc1ccccc1	–	–	–	–	–	–
Cc1cc(C)cc(-n2c(C)cc(/C=N/NC(=O)c3cccc([N+](=O)[O-])c3C)c2C)c1	–	–	53	–	–	–
Cc1cc(NS(=O)(=O)c2ccccc2)n(-c2ccccc2)n1	–	·	86	–	–	·
O=C(O)c1ccc(Br)c(S(=O)(=O)N2CCCC2)c1	–	–	–	–	–	–
Cc1cc(N=Cc2c(O)n(-c3ccc4c(c3)OCO4)c(=O)c3ccccc23)ccn1	–	–	60.5	55.1	–	–
CC(C)(C)SCCNC(=O)COc1ccccc1	–	·	–	–	–	·
COc1ccc(OC)c(S(=O)(=O)Nc2ccc(C(C)=O)cc2)c1	–	–	–	–	–	–
SMILES	CYP2C9 activ	CD11b adhes enh	CYP2C9 inh	CYP2C19 inh	CYP2C19 act	Mac1 fbg inh
O=C(CSc1nnc(Cc2cccs2)n1-c1ccccc1)NCc1ccc2c(c1)OCO2	–	–	59	–	–	–
O=C(NCCSCc1ccc(Cl)cc1Cl)c1ccc(CN2CCOCC2)cc1	–	–	81	–	–	–
Cc1cc(C)nc(N2CCC(CNC(=O)CCc3ccccc3)CC2)n1	–	–	–	–	–	–
Cc1ccc(-n2c(C)cc3c2CC(C)(C)CC3=O)cc1C	–	–	–	–	–	–
Cc1cc(N2CCCCC2)n2nc(C)c(-c3ccccc3)c2n1	–	–	–	–	–	–
CC(=O)c1cccc(NC(=O)CN2C(=O)COc3ccc(Cl)cc32)c1	–	–	62.2	–	–	–
